Assay results published in PubChem BioAssay AID1159580 (chemical genetic matrix, 2015).
Several values for one entry are separate records, joined by “and”; a condition that tells them apart may be missing. Equal values may be shown once. The whole screen tested about 5,500 compounds, of which about 2,000 (36%) were called active. Another 18% or so got no clear call; they are omitted. Rule as the data show it: active = normalized growth mostly below about 0.91 (no sharp cut-off); inconclusive = no clear call, values can overlap the other calls; inactive = mostly above about 0.92. Some of the results follow.

Experiment: chemical genetic growth profiling, strain panel (AID 1159580);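 also: tested at 20 µM; growth read once vehicle control cultures reached saturation at 30 °C; 1 = growth at the plate median or of vehicle wells; lower values mean less growth of the strain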
Conditions: S. cerevisiae deletion strains, growth OD

Measured: normalized growth

O=c1cc(-c2ccc(O)cc2)oc2cc(O[C@@H]3O[C@H](CO)[C@@H](O)[C@H](O)[C@H]3O)cc(O)c12
inactive: locus YAL021C, strain ccr4, hits give low values 0.975 | locus YAL026C, strain drs2, hits give low values 1.02 | locus YAL030W, strain snc1, hits give low values 1.01 | locus YBL061C, strain skt5, hits give low values 1.01 | locus YBR009C, strain hhf1, hits give low values 0.995 | locus YBR021W, strain FUR4, hits give low values 0.953 | locus YBR023C, strain chs3, hits give low values 0.995 | locus YBR171W, strain sec66, hits give low values 1.02 | locus YBR229C, strain ROT2, hits give low values 0.983 | locus YBR231C, strain swc5, hits give low values 1.04 | locus YBR279W, strain paf1, hits give low values 1 | locus YCL011C, strain gbp2, hits give low values 0.992 | locus YCL016C, strain dcc1, hits give low values 0.983 | locus YCL029C, strain bik1, hits give low values 0.973 | locus YCL069W, strain vba3, hits give low values 1 | locus YCR088W, strain abp1, hits give low values 1 | locus YDL005C, strain med2, hits give low values 1.03 | locus YDL035C, strain GPR1, hits give low values 0.999 | locus YDL040C, strain nat1, hits give low values 0.998 | locus YDL074C, strain BRE1, hits give low values 0.974 | locus YDL101C, strain DUN1, hits give low values 0.986 | locus YDL185W, strain tfp1, hits give low values 0.968 | locus YDL192W, strain arf1, hits give low values 0.976 | locus YDR001C, strain nth1, hits give low values 1.01 | locus YDR069C, strain doa4, hits give low values 1.01 | locus YDR101C, strain arx1, hits give low values 0.981 | locus YDR137W, strain rgp1, hits give low values 1.01 | locus YDR150W, strain NUM1, hits give low values 0.988 | locus YDR159W, strain sac3, hits give low values 1.06 | locus YDR162C, strain NBP2, hits give low values 1.02 | locus YDR195W, strain ref2 1.01 | locus YDR297W, strain sur2, hits give low values 1.02 | locus YDR318W, strain mcm21, hits give low values 0.986 | locus YDR334W, strain swr1, hits give low values 1.01 | locus YDR335W, strain msn5, hits give low values 1 | locus YDR388W, hits give low values 0.973 | locus YDR392W, strain spt3, hits give low values 0.935 | locus YDR502C, strain sam2, hits give low values 0.982 | locus YEL003W, strain gim4, hits give low values 1.02 | locus YEL037C, strain rad23, hits give low values 1.01 | locus YEL061C, strain CIN8 (second series), hits give low values 1 | locus YEL061C, strain CIN8, hits give low values 0.99 | locus YER015W, strain faa2, hits give low values 0.993 | locus YER016W, strain bim1, hits give low values 1.01 | locus YER110C, hits give low values 0.995 | locus YER111C, strain swi4, hits give low values 1.01 | locus YER155C, strain BEM2 (second series), hits give low values 1.05 | locus YER155C, strain BEM2, hits give low values 0.98 | locus YER167W, strain BCK2, hits give low values 0.967 | locus YFR010W, strain ubp6, hits give low values 1.02 | locus YGL078C, strain dbp3, hits give low values 0.984 | locus YGL086W, strain mad1, hits give low values 0.978 | locus YGL167C, strain pmr1, hits give low values 1 | locus YGL173C, strain kem1, hits give low values 1.03 | locus YGL227W, strain vid30, hits give low values 1.01 | locus YGL240W, strain doc1, hits give low values 1.02 | locus YGL248W, strain PDE1, hits give low values 1 | locus YGL253W, strain hxk2, hits give low values 1.01 | locus YGR078C, strain PAC10, hits give low values 0.999 | locus YGR135W, strain pre9, hits give low values 0.973 | locus YGR252W, strain gcn5, hits give low values 0.974 | locus YHR013C, strain ard1, hits give low values 0.994 | locus YHR027C, strain rpn1, hits give low values 1.01 | locus YHR030C, strain SLT2, hits give low values 0.986 and 1.05 | locus YHR079C, strain IRE1 (second series), hits give low values 0.971 | locus YHR079C, strain IRE1, hits give low values 1.03 | locus YHR094C, strain hxt1, hits give low values 0.972 | locus YHR129C, strain ARP1, hits give low values 0.988 | locus YHR142W, strain chs7, hits give low values 1 | locus YHR200W, strain rpn10, hits give low values 0.957 | locus YIL066C, strain RNR3, hits give low values 0.979 | locus YIL073C, strain SPO22, hits give low values 0.969 | locus YIL125W, strain kgd1, hits give low values 0.974 | locus YIR030C, strain dcg1, hits give low values 0.987 | locus YJL092W, strain hpr5, hits give low values 1 | locus YJL095W, strain BCK1 (second series), hits give low values 1.02 | locus YJL095W, strain BCK1, hits give low values 1.02 | locus YJL115W, strain asf1, hits give low values 1.01 | locus YJL129C, strain trk1, hits give low values 1 | locus YJL134W, strain LCB3, hits give low values 0.983 | locus YJL154C, strain vps35, hits give low values 1.01 | locus YJL164C, strain tpk1, hits give low values 0.979 | locus YJL166W, strain qcr8, hits give low values 1.01 | locus YJL168C, strain set2, hits give low values 0.995 | locus YJL187C, strain SWE1 (second series), hits give low values 0.998 | locus YJR043C, strain POL32, hits give low values 0.995 | locus YJR066W, strain TOR1, hits give low values 0.998
